# Test results from PubChem BioAssay AID463165 (Johns Hopkins Ion Channel Center, 2010).
# The whole screen tested about 310,000 compounds, of which about 1,400 (0.45%) were called active.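 Rule for the calls: active = B-score, a plate-corrected calcium signal, over three deviations above library mean, with baseline fluorescence within five deviations of library mean; inactive = the rest.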 For the sample, actives were picked, then their nearest neighbours and some compounds at random.
# Target: Regulator of G-protein signaling 4 (Homo sapiens) (UniProt P49798)
# Assay: RGS4 inhibitors, primary screen, cell-based, HEK293 M3R inducible RGS4, calcium flux (AID 463165);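 note: RGS4 expression induced by doxycycline in cells with stable M3 receptor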;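 for B-score: B-score is computed from the integrated fluorescence ratio over baseline after carbachol; higher B-score means a larger calcium signal and so more RGS4 inhibition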
# Conditions: Fluo-4 calcium flux, at 10 µM, triggered by carbachol at its EC20; hits give high values
# Regulator of G-protein signaling 4 (Homo sapiens), sequence (P49798 whole entry, looked up): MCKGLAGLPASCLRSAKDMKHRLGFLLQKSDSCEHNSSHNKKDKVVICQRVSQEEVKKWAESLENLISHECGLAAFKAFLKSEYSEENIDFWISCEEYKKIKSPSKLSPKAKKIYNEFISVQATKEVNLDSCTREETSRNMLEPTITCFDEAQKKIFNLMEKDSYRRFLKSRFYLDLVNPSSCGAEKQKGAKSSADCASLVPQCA
row,Compound,B-score
1,O=C1Nc2ccc(Br)cc2/C1=N/N=C/C1=C(N2CCOCC2)C(=C\c2ccccc2)/CC1,13.1 (active)
2,O=C1c2ccccc2NC(c2ccc(-c3cccc(Cl)c3)o2)N1O (stereo not given),8.05 (active)
3,C=CCOc1cccc(C2NC(=O)c3ccccc3O2)c1 (stereo not given),inactive
4,CCCCN1C(=O)CC(N2CCOCC2)C1=O (stereo not given),inactive
5,O=C(CN1C(=O)COc2ccc(Cl)cc21)N1CCOCC1,inactive
6,Cc1cccc(OCCCC(=O)Nc2ccc(S(=O)(=O)N3CCCC3)cc2)c1,inactive
7,CC(=O)Nc1ccc(Nc2c([N+](=O)[O-])cc(S(C)(=O)=O)cc2[N+](=O)[O-])cc1,inactive
8,CC(C)c1cc(C(=O)N/N=C/C(Br)=C/c2ccccc2)n[nH]1,inactive
9,Cc1ccc(-n2[nH]c(C)c(/C=N/NC(=O)c3cccc([N+](=O)[O-])c3)c2=O)cc1C,inactive
10,O=C(/C=C/c1cccc([N+](=O)[O-])c1)N1CCN(Cc2ccccc2)CC1,inactive
11,Cn1c(-c2ccco2)nc2cc3ccccc3cc21,8.29 (active)
12,CC(=O)Nc1ccc(S(=O)(=O)Nc2cccc(NC(=O)C(C)(C)C)c2)cc1,inactive
13,Cc1cc(C)c2[nH]c(=O)c(C(c3nnnn3Cc3ccc4c(c3)OCO4)N3CCCC3)cc2c1 (stereo not given),inactive
14,Cc1ccc(/C=N/NC(=O)CSc2ccccn2)o1,inactive
15,CCCc1nn(C)c2c(=O)[nH]c(-c3cc(S(N)(=O)=O)ccc3OCC)nc12,inactive
16,CCCCNC(=O)N(O)C1N(/N=C/c2ccc(N(C)C)cc2)C(=S)SC1(C)C (stereo not given),inactive
17,Cc1c(NC(=O)c2cc(-c3ccc(Br)cc3)on2)c(=O)n(-c2ccccc2)n1C,inactive
18,Nc1ccccc1/C=N\N=C/c1ccccc1N,inactive
19,CCOc1ccccc1NC(=O)Cc1cccs1,inactive
20,CS(=O)(=O)N(CC(O)Cn1c2ccccc2c2ccccc21)c1cccc2ccccc12 (stereo not given),7.61 (active)
21,C#CCOc1ccc(/C=C2/C(=O)NN(c3ccccc3)C2=O)cc1OC,7.25 (active)
22,O=C(/C=C/c1ccc(Cl)cc1Cl)c1cccnc1,inactive

row,Compound,B-score
1,CC(=O)Nc1ccc(-c2csc(NC=C3C(=O)OC(C)(C)OC3=O)n2)cc1,inactive
2,COCCNC(=O)CSc1nc2c(n1-c1ccccc1)CCCC2,inactive
3,CC(Oc1ccccc1)C(=O)Nc1c2c(nn1-c1ccccc1)CS(=O)C2 (stereo not given),inactive
4,O=C(C1CCC(=O)N(C2CC2)C1)N1CCN(c2ccc(Cl)cc2)CC1 (stereo not given),inactive
5,COc1cccc(Nc2nc(N)c([N+](=O)[O-])c(NCc3ccco3)n2)c1,inactive
6,O=C(c1n[nH]c2c1CCC2)N1CCCC(Nc2cccc(F)c2)C1 (stereo not given),inactive
7,CNc1nc(Nc2ccc(C)c(Cl)c2)nc(N)c1[N+](=O)[O-],12.7 (active)
8,Cc1cc(NC(=O)CSc2nc(C(C)C)nc3sc4c(c23)CCC(C)C4)no1 (stereo not given),inactive
9,O=C1NC(c2ccc(-c3ccccc3[N+](=O)[O-])o2)C(C(=O)c2ccc(Cl)cc2)C(O)(C(F)(F)F)N1 (stereo not given),8.35 (active)
10,COc1cc(/C=C2/C(=O)ON=C2C)ccc1OCc1ccccc1F,inactive
11,Cc1ccc(C)c(Cn2nnc3c(=O)[nH]c(C(=O)Nc4ccc(F)cc4)nc32)c1,7.87 (active)
12,O=C(CSCc1ccccc1)Nc1ccccc1,inactive
13,CCC(c1nnnn1Cc1ccccc1)N(Cc1cc2cc(OC)ccc2[nH]c1=O)CC1CCCO1 (stereo not given),inactive
14,COc1ccc(CN(C(=O)CSc2nnc(-c3ccc(OC)c(OC)c3)o2)c2ccc(F)cc2)cc1,inactive
15,C=CCNc1nc(N)c([N+](=O)[O-])c(NC2CCCCC2)n1,7.68 (active)
16,Brc1ccc(-c2csc(N/N=C/c3ccc4c(c3)OCO4)n2)cc1,inactive
17,CC(CO)NCC12CC3CC(CC(C3)C1)C2 (stereo not given),inactive
18,CCCCN1C(=O)C(C)=C(C)C1OCCc1ccc(OC)c(OC)c1 (stereo not given),inactive
19,CCOC(=O)c1ccc(NC(=O)Cc2cccs2)cc1,inactive
20,Nc1nc(-c2ccccc2)cc(-c2ccccc2)n1,inactive
21,CONc1nc2nonc2nc1NOC,inactive
22,Oc1ccc(Br)cc1C=Nc1ccc2[nH]ncc2c1,inactive

row,Compound,B-score
1,CCc1nn(CCCC(=O)NCc2ccc(C)cc2)c(=O)c2cc3occc3n12,inactive
2,CCCCCN(C(=O)CCC(=O)OCC(=O)NC1CCC(C)CC1)c1c(N)n(CCCC)c(=O)[nH]c1=O (stereo not given),inactive
3,O=C(O)CCC(=O)N(Cc1ccccc1)Cc1ccccc1,inactive
4,Nc1cccc(-c2cc(-c3ccccc3)nc(-c3cccc(N)c3)n2)c1,5.75 (active)
5,O=C1NCC(=O)N(Cc2ccccc2)/C1=C/c1ccccc1,inactive
6,CCCCC1S/C(=N/N=C/c2cccs2)NC1=O (stereo not given),6.28 (active)
7,Cc1ccc(C)c2c1cc(C)c1nnc(SCC(=O)Nc3cccc(C(=O)O)c3)n12,inactive
8,Cc1ccc(N/C=C/C(=O)c2ccccc2)cc1C,inactive
9,Cc1ccc(N(C(=O)c2ccc(S(=O)(=O)N(C)C)cc2)C2C=CS(=O)(=O)C2)cc1 (stereo not given),inactive
10,COc1ccc(C(F)(F)F)cc1N/C=C\c1nnnn1-c1ccc(C)cc1,inactive
11,COc1cc2c(cc1OC)C(/C=C/c1ccco1)=NCC2,inactive
12,CN(C)c1ccc(CNC2C3CC4CC(C3)CC2C4)cc1 (stereo not given),inactive
13,CC(=O)c1ccc2c(c1)c1ccccc1n2CC(C)C,inactive
14,Cc1ccc(CN2CCN(Cc3cccc(C)n3)CC2CCO)cc1 (stereo not given),inactive
15,COc1ccc(C(=O)CSc2nc(C)cc(C)n2)cc1[N+](=O)[O-],inactive
16,CN(C(=O)c1cccc([N+](=O)[O-])c1)c1ccccc1C(=O)NCc1ccccc1,inactive
17,COc1ccccc1-n1c(-c2cc(-c3ccco3)[nH]n2)n[nH]c1=S,inactive
18,CCc1nnc(NS(=O)(=O)c2ccc(N=Cc3c(C)[nH]n(-c4ccc(C)cc4)c3=O)cc2)s1,5.86 (active)
19,COc1ccc(OCc2cn3c(C)cc(C)nc3n2)cc1,inactive
20,CCc1ccc(C2C(C#N)=C(N)N(N3CCOCC3)C3=C2C(=O)CC(C)(C)C3)s1 (stereo not given),4.85 (active)
21,CN(C)c1ccc(/C=C/C(=O)c2ccc(C(C)(C)C)cc2)cc1[N+](=O)[O-],inactive
22,O=C(NCc1ccc(F)cc1)C1CCC(CNc2c(N3CCOCC3)c(=O)c2=O)CC1 (stereo not given),inactive

row,Compound,B-score
1,Cc1ccccc1OC(=O)Cn1c(C(F)(F)F)nc2ccccc21,inactive
2,COC(=O)N/N=C/c1cn(CCCOc2ccc(C)cc2)c2ccccc12,inactive
3,COc1ccc(-c2cc(C(=O)N/N=C/c3cccnc3)c3ccccc3n2)c(OC)c1,inactive
4,O=c1c2cc([N+](=O)[O-])ccc2nc2n1CCC2,inactive
5,COc1ccc(S(=O)(=O)NCCc2cc3ccc(C)c(C)c3[nH]c2=O)cc1,inactive
6,O=C(O)c1ccc2c(c1)C(=O)N(c1ccc(/C=C/C(=O)c3ccccc3)cc1)C2=O,24.6 (active)
7,O=C(O)CCCCCCCCc1cn(CN2C(=O)c3ccccc3C2=O)nn1,inactive
8,CNc1nccc(-c2ccc(Cl)cc2)c1C#N,inactive
9,O=C(CSc1ncn[nH]1)N/N=C/c1ccc(F)cc1,inactive
10,Cc1cccc(-c2nnc(SCC(=O)O)n2Cc2ccccc2)c1,inactive
11,CN=C(NC#N)NCCSCc1nc[nH]c1C,inactive
12,Cc1ccccc1Nc1nc(-c2cccnc2)cs1,inactive
13,COc1ccc(N2CCN(C(=O)COC(=O)c3cccc(S(=O)(=O)Nc4ccccc4OC)c3)CC2)cc1,inactive
14,COc1ccc(-c2nc3cc([N+](=O)[O-])ccc3o2)cc1OC,inactive
15,COCCc1nn2c(=O)cc(COC(=O)c3cc(OC)c(OC)c(OC)c3)nc2s1,inactive
16,O=C(O)c1cccc(S(=O)(=O)Nc2ccc(O)cc2Sc2nc3ccccc3s2)c1,inactive
17,[O-][n+]1ccc(OCc2ccccc2)cc1,inactive
18,CCOc1ccc(/C=N/NC(=O)C(C)Sc2ccccn2)cc1OCC (stereo not given),inactive
19,CC(=O)c1cccc(NC(=O)C2CCCN2S(=O)(=O)c2cccc3nsnc23)c1 (stereo not given),inactive
20,Brc1ccc(-c2csc(N/N=C/c3cccnc3)n2)cc1,7.99 (active)
21,CC(=O)Nc1cccc(-c2nc3ccccc3s2)c1C,inactive
22,CCCCN(CCCC)CC(O)Cn1c2ccccc2c(=O)c2ccccc21 (stereo not given),inactive

row,Compound,B-score
1,C=C(C)C(=O)O[C@H]1C/C(C)=C\C(=O)/C=C(\C)[C@H](O)[C@@H]2OC(=O)C(=C)[C@@H]21,5.6 (active)
2,Nc1ccccc1SCc1cc([N+](=O)[O-])cc2c1OCOC2,inactive
3,CCCCOC(=O)CNc1nnc(SCC(=O)OCC)[nH]c1=O,26.4 (active)
4,Cc1ccc(N(C(=O)c2ccc(CN3CCOCC3)o2)C(C(=O)NCCC(C)C)c2cccs2)c(C)c1 (stereo not given),inactive
5,O=C(/C=C/c1ccc(Cl)c([N+](=O)[O-])c1)c1ccc(O)cc1,6.92 (active)
6,CCC1(c2ccccc2)NC(=O)N(CC(=O)c2ccc3c(c2)OCO3)C1=O (stereo not given),inactive
7,COC(=O)c1c(C(=O)OC)c2n(c1C)CCS2,inactive
8,O=c1c(-c2cccc(Cl)c2)c[nH]n1-c1ccccc1,inactive
9,COc1ccccc1CN(C)C(=O)C1(c2ccc(Cl)cc2)CC1,inactive
10,O=C(CCN1CCc2ccccc2C(O)(c2ccccc2)C1)c1ccc2c(c1)OCCO2 (stereo not given),8.45 (active)
11,COc1ccccc1N1CCN(S(=O)(=O)CCNC(=O)c2ccc(OC(C)C)cc2)CC1,inactive
12,CC(C)(C)OC(=O)CNC(=O)c1[nH]cnc1C(=O)N[C@@H](Cc1ccccc1)C(=O)OCc1ccccc1,inactive
13,O=C(Cn1ccc2cc(S(=O)(=O)N3CCCC3)ccc21)NCc1ccccc1,inactive
14,Cc1nc(-c2ccccc2)sc1C(=O)/C=C/c1ccccc1,11.9 (active)
15,CNc1nc(-c2ccccc2)cc(-c2ccccc2)n1,inactive
16,COc1cc2c(cc1O)C(SC)=NC(C)(C)C2,15.1 (active)
17,CC(C)c1ccc(/C=C2\NC(=O)NC2=O)cc1,inactive
18,CC(C)=N/N=C1/NC(=O)C(Cc2ccccc2)S1 (stereo not given),inactive
19,CCC1(C(=O)c2ccccc2)C(c2cccc([N+](=O)[O-])c2)C1(C(=O)OC)C(=O)OC (stereo not given),inactive
20,Cc1nn2c(=O)cc(COC(=O)c3ccc(NC(=O)C(C)(C)C)cc3)nc2s1,17.9 (active)
21,CC(CC(=O)C1C(C)C=CCC1(C)C)NNC(N)=O (stereo not given),inactive
22,COc1cc(/C=N/NC(=O)c2cccnc2)ccc1OC(=O)c1cccc(Br)c1,inactive
